Reference: the supplement of paper PMC9262897, “Low-cost anti-mycobacterial drug discovery using engineered E. coli” (Nature Communications, 2022)
Structures can show the parent of a compound that is named as a salt. ± gives the standard deviation of the averaged measurements.

What was measured:
Assay in all cases: growth (OD600 after 10 h); higher = more growth (less inhibition)
[1] = system: E. coli TESEC Alr+ wild-type control; conditions: compound 0.1 mM; raw OD600 reference: median of DMSO wells 0.241, cell-free background 0.041
Procedure: (§1)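 TESEC Mtb Alr E. coli, or the Alr+ wild-type control, in 384-well plates with Prestwick library compounds at 0.1 mM and 1% DMSO, across arabinose induction levels of 1E3 to 1E7 nM. Growth is read as OD600 after 10 h at 37 °C in triplicate biological replicates.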

E. coli TESEC Mtb Alr [2] = conditions: compound 0.1 mM
Procedure: as §1

E. coli TESEC Mtb Asd = conditions: compound 0.1 mM
Procedure: (§2)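 TESEC E. coli strains in which the native enzyme is deleted and replaced by arabinose-inducible Mtb Asd, DapB, CysH or TrpD, each grown in its selective medium. Strains were screened against the Prestwick library at 0.1 mM and 1% DMSO in 384-well format at low and high arabinose induction. Growth is read as OD600 after 10 h in triplicate.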

E. coli TESEC Mtb DapB = conditions: compound 0.1 mM
Procedure: as §2

[3] = system: E. coli TESEC Alr+ wild-type control; conditions: compound 0.1 mM; raw OD600 reference: median of DMSO wells 0.49, cell-free background 0.052
Procedure: (§3)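 TESEC Mtb Alr E. coli (ΔaraC ΔtolC ΔentC Δalr ΔdadX, arabinose-inducible Mtb Alr) or the Alr+ wild-type control strain, grown in defined M9-fructose medium without D-alanine in 96-well plates with Prestwick library compounds at 0.1 mM and 1% DMSO. Low Alr induction is 0.1 µM arabinose and high induction is 10 mM arabinose.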

E. coli TESEC Mtb Alr [4] = conditions: compound 0.1 mM; remark: listed apart in the source
Procedure: as §3

[5] = arabinose 1000 nM, raw OD600 reference: median of DMSO wells 0.294, cell-free background 0.041
[6] = arabinose 10000 nM, raw OD600 reference: median of DMSO wells 0.264, cell-free background 0.041
[7] = arabinose 100000 nM, raw OD600 reference: median of DMSO wells 0.201, cell-free background 0.041
[8] = arabinose 1000000 nM, raw OD600 reference: median of DMSO wells 0.193, cell-free background 0.041
[9] = arabinose 10000000 nM, raw OD600 reference: median of DMSO wells 0.146, cell-free background 0.041
[10] = arabinose induction (level): High, raw OD600 reference: median of DMSO wells 0.331, cell-free background 0.041
[11] = arabinose induction (level): Low, raw OD600 reference: median of DMSO wells 0.417, cell-free background 0.041
[12] = arabinose induction (level): High, raw OD600 reference: median of DMSO wells […], cell-free background 0.041
[13] = arabinose induction (level): Low, raw OD600 reference: median of DMSO wells 0.227, cell-free background 0.041
[14] = arabinose 100 nM, raw OD600 reference: median of DMSO wells 0.413, cell-free background 0.052
[15] = arabinose 10000000 nM, raw OD600 reference: median of DMSO wells […], cell-free background 0.052

Row | SMILES | growth [1] | growth (E. coli TESEC Mtb Alr [2]; [5]) | growth (E. coli TESEC Mtb Alr [2]; [6]) | growth (E. coli TESEC Mtb Alr [2]; [7]) | growth (E. coli TESEC Mtb Alr [2]; [8]) | growth (E. coli TESEC Mtb Alr [2]; [9]) | growth (E. coli TESEC Mtb Asd; [10]) | growth (E. coli TESEC Mtb Asd; [11]) | growth (E. coli TESEC Mtb DapB; [12]) | growth (E. coli TESEC Mtb DapB; [13]) | growth [3] | growth (E. coli TESEC Mtb Alr [4]; [14]) | growth (E. coli TESEC Mtb Alr [4]; [15])
1 | N=C(N)NC(=O)c1nc(Cl)c(N)nc1N [Amiloride hydrochloride dihydrate] | 0.236 ± 0.012 | 0.291 ± 0.021 | 0.257 ± 0.003 | 0.255 ± 0.016 | 0.181 ± 0.0048 | 0.15 ± 0.0063 | 0.387 ± 0.036 | 0.428 ± 0.033 | 0.203 ± 0.0053 | 0.278 ± 0.035 | 0.497 ± 0.071 | 0.407 ± 0.014 | 0.392 ± 0.015
2 | O=C(O)c1ccccc1OP(=O)(O)O [Fosfosal] | 0.242 ± 0.0067 | 0.292 ± 0.017 | 0.266 ± 0.0057 | 0.192 ± 0.026 | 0.198 ± 0.0055 | 0.137 ± 0.0018 | 0.349 ± 0.051 | 0.424 ± 0.097 | 0.21 ± 0.017 | 0.239 ± 0.0092 | 0.561 ± 0.049 | 0.405 ± 0.01 | 0.366 ± 0.0071
3 | CN1CCC[C@@H]1CCO[C@](C)(c1ccccc1)c1ccc(Cl)cc1 [Clemastine fumarate] | 0.0447 ± 0.00026 | 0.0419 ± 0.00017 | 0.0403 ± 0.0001 | 0.04353 ± 0.00025 | 0.04023 ± 0.00015 | 0.0439 ± 0.0004 | 0.0482 ± 0.0021 | 0.0504 ± 0.0026 | 0.0513 ± 0.00046 | 0.102 ± 0.085 | 0.218 ± 0.29 | 0.421 ± 0.0052 | 0.0923 ± 0.02
4 | CC(=O)/N=c1/sc(S(N)(=O)=O)nn1C [Methazolamide] | 0.247 ± 0.0057 | 0.301 ± 0.019 | 0.266 ± 0.0036 | 0.198 ± 0.019 | 0.193 ± 0.0042 | 0.138 ± 0.01 | 0.342 ± 0.034 | 0.447 ± 0.02 | 0.207 ± 0.013 | 0.228 ± 0.01 | 0.438 ± 0.049 | 0.397 ± 0.012 | 0.348 ± 0.027
5 | C#C[C@]1(O)CC[C@H]2[C@@H]3CCc4cc(O)ccc4[C@H]3CC[C@@]21C [Ethinylestradiol] | 0.0556 ± 0.00079 | 0.0489 ± 0.0023 | 0.0421 ± 0.00055 | 0.0506 ± 0.0016 | 0.0444 ± 0.00061 | 0.05593 ± 0.00015 | 0.112 ± 0.017 | 0.0911 ± 0.062 | 0.0856 ± 0.007 | 0.0703 ± 0.0015 | 0.0818 ± 0.0029 | 0.303 ± 0.024 | 0.0705 ± 0.016
6 | CCc1oc2ccccc2c1C(=O)c1cc(Br)c(O)c(Br)c1 [Benzbromarone] | 0.0407 ± 0.001 | 0.0448 ± 0.0076 | 0.0403 ± 0.00069 | 0.0421 ± 0.0019 | 0.03953 ± 0.00015 | 0.047 ± 0.0017 | 0.0473 ± 0.0012 | 0.0482 ± 0.002 | 0.0504 ± 0.0016 | 0.0491 ± 0.001 | 0.05037 ± 5.8e-05 | 0.0588 ± 0.0027 | 0.0513 ± 0.0023
7 | CCOC(=O)C1=C(COCCN)NC(C)=C(C(=O)OC)C1c1ccccc1Cl (stereo not given) [Amlodipine] | 0.231 ± 0.0038 | 0.2004 ± 0.0019 | 0.23 ± 0.022 | 0.179 ± 0.0029 | 0.0929 ± 0.0035 | 0.104 ± 0.0021 | 0.132 ± 0.0075 | 0.136 ± 0.0072 | 0.155 ± 0.077 | 0.205 ± 0.017 | 0.566 ± 0.028 | 0.398 ± 0.0055 | 0.282 ± 0.011
8 | CCCOc1ccc2[nH]c(NC(=O)OC)nc2c1 [Oxibendazol] | 0.264 ± 0.025 | 0.309 ± 0.021 | 0.269 ± 0.0059 | 0.213 ± 0.028 | 0.183 ± 0.0022 | 0.151 ± 0.0057 | 0.353 ± 0.1 | 0.425 ± 0.048 | 0.191 ± 0.013 | 0.219 ± 0.027 | 0.518 ± 0.085 | 0.409 ± 0.0096 | 0.345 ± 0.039
9 | C/C(=C(\CCOP(=O)(O)O)SC(=O)c1ccccc1)N(C=O)Cc1cnc(C)nc1N [Benfotiamine] | 0.2481 ± 0.0011 | 0.317 ± 0.014 | 0.257 ± 0.0029 | 0.205 ± 0.019 | 0.186 ± 0.006 | 0.141 ± 0.0056 | 0.352 ± 0.068 | 0.41 ± 0.11 | 0.188 ± 0.0089 | 0.224 ± 0.032 | 0.502 ± 0.11 | 0.404 ± 0.0067 | 0.359 ± 0.0094
10 | CCN1CCN(C(=O)N[C@@H](C(=O)N[C@@H]2C(=O)N3C(C(=O)O)=C(CSc4nnnn4C)CS[C@H]23)c2ccc(O)cc2)C(=O)C1=O [Cefoperazone dihydrate] | 0.2999 ± 0.0024 | 0.321 ± 0.0082 | 0.221 ± 0.0032 | 0.3 ± 0.0043 | 0.182 ± 0.0037 | 0.1843 ± 0.0004 | 0.413 ± 0.016 | 0.417 ± 0.087 | 0.201 ± 0.0085 | 0.239 ± 0.042 | 0.512 ± 0.039 | 0.221 ± 0.078 | 0.341 ± 0.025
11 | CN(C)CCOc1ccc(/C(=C(/CCCl)c2ccccc2)c2ccccc2)cc1 [Toremifene] | 0.0414 ± 0.0014 | 0.04087 ± 0.0004 | 0.04003 ± 0.00032 | 0.0409 ± 0.00036 | 0.04023 ± 0.00025 | 0.04073 ± 0.00021 | 0.0528 ± 0.00055 | 0.057 ± 0.0021 | 0.0495 ± 0.0014 | 0.0508 ± 0.001 | 0.0478 ± 0.00064 | 0.0666 ± 0.015 | 0.0577 ± 0.0032
12 | CN(C)/N=N/c1[nH]cnc1C(N)=O [Dacarbazine] | 0.211 ± 0.0036 | 0.259 ± 0.0098 | 0.219 ± 0.012 | 0.197 ± 0.036 | 0.136 ± 0.0025 | 0.151 ± 0.0043 | 0.278 ± 0.036 | 0.362 ± 0.12 | 0.181 ± 0.012 | 0.213 ± 0.033 | 0.51 ± 0.11 | 0.405 ± 0.013 | 0.296 ± 0.024
13 | CCCOc1ccc(C(=O)OCCN(CC)CC)cc1N [Proparacaine hydrochloride] | 0.228 ± 0.0033 | 0.308 ± 0.017 | 0.268 ± 0.013 | 0.196 ± 0.0096 | 0.17 ± 0.0027 | 0.153 ± 0.0029 | 0.46 ± 0.0053 | 0.426 ± 0.025 | 0.187 ± 0.0041 | 0.231 ± 0.021 | 0.469 ± 0.043 | 0.408 ± 0.017 | 0.354 ± 0.024
14 | O=C1OC(CN2CCOCC2)CN1/N=C/c1ccc([N+](=O)[O-])o1 (stereo not given) [Furaltadone hydrochloride] | 0.04157 ± 0.00012 | 0.0421 ± 0.002 | 0.0409 ± 0.0001 | 0.04173 ± 5.8e-05 | 0.0404 ± 0.00046 | 0.0427 ± 0.0014 | 0.0534 ± 0.0031 | 0.0559 ± 0.0011 | 0.0577 ± 0.0081 | 0.0529 ± 0.00068 | 0.05647 ± 0.00045 | 0.0601 ± 0.0022 | 0.0562 ± 0.0033
15 | COCC1=C(C(=O)OC(C)OC(=O)OC(C)C)N2C(=O)[C@@H](NC(=O)/C(=N\OC)c3csc(N)n3)[C@H]2SC1 (stereo not given in full) [Cefpodoxime proxetil] | 0.2132 ± 0.002 | 0.116 ± 0.0091 | 0.0588 ± 0.0019 | 0.22 ± 0.011 | 0.166 ± 0.008 | 0.165 ± 0.0036 | 0.215 ± 0.051 | 0.179 ± 0.034 | 0.202 ± 0.05 | 0.285 ± 0.049 | 0.425 ± 0.044 | 0.0545 ± 0.0063 | 0.278 ± 0.016
